Source: PubChem BioAssay
Only some compounds are listed: those with a hit (about 7.5% of all), similar ones and a draw of the others.
TSHR antag – blocks TSH signaling through the human TSH receptor. hit rate 0.2% among 330,000. activity change, negative = inhibition, % at 11.5 µM. P16473. TSHR-expressing cells, TSH-stimulated cAMP HTRF, 2 h; stronger effect = lower value;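 active = activity change below a set negative limit, meaning inhibition stronger than a set level, cut at about -70% in these data; inconclusive = activity change between two set negative limits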
Target sequence (P16473 whole entry, looked up): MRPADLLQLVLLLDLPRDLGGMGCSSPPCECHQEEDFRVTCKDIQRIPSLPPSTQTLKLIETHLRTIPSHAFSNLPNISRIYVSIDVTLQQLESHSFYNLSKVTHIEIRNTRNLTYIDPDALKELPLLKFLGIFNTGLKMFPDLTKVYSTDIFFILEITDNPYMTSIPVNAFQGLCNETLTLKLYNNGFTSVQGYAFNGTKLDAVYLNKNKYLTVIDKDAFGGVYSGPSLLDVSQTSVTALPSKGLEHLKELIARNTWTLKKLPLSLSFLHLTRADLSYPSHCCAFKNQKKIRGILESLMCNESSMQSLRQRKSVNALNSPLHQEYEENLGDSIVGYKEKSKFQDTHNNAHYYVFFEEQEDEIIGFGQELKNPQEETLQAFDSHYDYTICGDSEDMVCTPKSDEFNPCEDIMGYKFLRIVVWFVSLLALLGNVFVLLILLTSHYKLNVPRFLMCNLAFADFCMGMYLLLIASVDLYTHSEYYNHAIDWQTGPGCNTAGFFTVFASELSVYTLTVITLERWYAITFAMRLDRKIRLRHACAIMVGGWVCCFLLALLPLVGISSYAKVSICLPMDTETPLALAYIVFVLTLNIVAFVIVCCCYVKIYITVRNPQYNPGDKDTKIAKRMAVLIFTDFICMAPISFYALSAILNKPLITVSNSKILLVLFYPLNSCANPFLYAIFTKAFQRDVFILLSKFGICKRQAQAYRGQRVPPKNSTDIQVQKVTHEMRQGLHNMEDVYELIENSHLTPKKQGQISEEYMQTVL
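Read-out is FRET at 665 nm (cryptate excitation 337 nm) from a cryptate-tagged anti-cAMP antibody, competed by cell cAMP against cAMP-d2. Compounds are tested on freshly harvested TSHR cells challenged with 4nM TSH (EC80) for 2 hours at 37 deg C.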
VP16 counter – inhibits Gal4-VP16 luciferase reporter, ROR gamma counter-screen | hit rate 3.5% among 310,000 | Drosophila S2 Gal4-VP16 UAS-luciferase, luminescence, 20 h | Potency, µM (top dose mostly 53.6 µM), for inactives: at the top dose activity, negative = inhibition, actives largely listed as inhibitors;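 note: Gal4-VP16 expression switched on by copper sulfate through the metallothionein promoter; potency is the fitted concentration of half-maximal effect; nearly all actives have a fitted effect of over 50% in size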
B2AR arrestin – agonists driving beta-arrestin recruitment to human beta2-adrenergic receptor; P07550; Potency, µM (series often up to 46.1 µM), without a hit: at the highest dose activation, hits mostly activators; AID 492947; hit rate 0.02% among 330,000; beta-arrestin recruitment to beta2AR, cell-based reporter;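 note: potency is the fitted concentration of half-maximal effect; 0% = DMSO controls and full agonism = EC100 isoproterenol or metaproterenol; nearly all actives have a fitted effect of over 65% in size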
RORg inh – blocks mouse ROR gamma transcriptional activity | Drosophila S2 Gal4-RORgamma UAS-luciferase reporter, 20 h | Potency, µM (highest dose often 53.6 µM), without a hit: at the highest dose activity change, negative = inhibition, actives largely listed as inhibitors | hit rate 5.4% among 310,000 | AID 2551; note: potency is the fitted concentration of half-maximal effect; nearly all actives have a fitted effect of over 60% in size
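Using a luciferase readout, inhibitors were identified by reduced reporter activity in Drosophila cells coexpressing a copper-inducible Gal4–ROR gamma fusion and UAS-driven Photinus luciferase, incubated 20 hr after 700 uM copper sulfate.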
ELG1 repair inh – ELG1-dependent DNA repair inhibition; HEK293T ELG1-luciferase reporter, luminescence, 16 h; DNA damage induced by 5-fluorouridine; Potency, µM (titrated, usually from 46.1 µM), inactives show at the top dose activity change, negative = inhibition, actives largely listed as inhibitors; hit rate 2.3% among 330,000; AID 504467; note: potency is the fitted concentration of half-maximal effect; nearly all actives have a fitted effect of over 55% in size
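DMSO vehicle served as the neutral condition. Each well held 2,000 cells given 5-fluorouridine plus compound; after 16 hr at 37 °C/5% CO2, ONE-Glo was added and luciferase measured 30 min later.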
Starred values were filed as active, the others as inactive; ? = inconclusive; nt = not tested or not shown; [ ] = dose if it differs, or a comment. Unless noted, calls come from the whole dose curve; as a rule, active = well fitted curve in the direction sought with a large enough effect; inconclusive = small, poorly fitted or top-dose-only effect, or another doubt; inactive = no such curve, though single readings can be large; an effect the other way counts as inactive or inconclusive. Unless noted, % is set by controls: 0 for no effect and ±100 for the full control effect.

SMILES	TSHR antag	VP16 counter	B2AR arrestin	RORg inh	ELG1 repair inh
CCCc1sc(N/N=C/c2ccccn2)nc1-c1ccc(Br)cc1	5	1.4µM*	0%	1.6µM*	?
O=c1c2c([nH]n1-c1ccccc1)CCSC2	1	-1%	0%	-7%	2%
COc1ccc2[nH]c3c(N4CCc5ccccc5C4)ncnc3c2c1	-21	13µM*	-1%	?	?
Cc1noc(C)c1C(=O)Nc1nc(C23CC4CC(CC(C4)C2)C3)cs1	-7	22µM*	0%	?	?
O=C(N/N=C/C=C/c1ccccc1[N+](=O)[O-])c1cc(-c2cccnc2)nc2ccccc12	-9	5.6µM*	0%	7.1µM*	16µM*
COc1ccc(NC(=O)c2nc[nH]c2C(=O)N[C@@H](C)c2ccccc2)cc1	-6	8.9µM*	-1%	6.3µM*	?
CCN(CC)S(=O)(=O)c1cccc(NC(=O)c2cccc(S(=O)(=O)N3CCCC3)c2)c1	-30	nt	0%	nt	?
CCCCC[C@H](O)/C=C/C=C\C/C=C\CCCCC(=O)O	nt	-4%	nt	-14%	nt
O=C(NC(=S)Nc1ccc2c(c1)OCCO2)c1ccco1	-3	?	0%	?	?
Cc1nc2ccccc2c2oc(C(=O)Nc3ccc(C(C)C)cc3)cc12	-21	-6%	0%	?	23µM*
Cc1ccc(-n2ncc3c2CCCC3NC(=O)c2ocnc2C)cc1C (centres undefined)	-40	7.1µM*	-1%	21%	?
COc1ccc(C(=O)N2CCC3(CC2)CCN(c2ccncc2)CC3)cc1	nt	-12%	nt	-24%	nt
Cc1ccc(NC(=S)N2CCCC2)cc1Cl	7	?	0%	16µM*	23%
COc1ccc(Br)cc1/C=C/C(=O)NCC(=O)O	9	-6%	0%	-2%	17%
CCOc1ccc(C(=O)NC(=S)Nc2ccccc2N2CCCCC2)cc1[N+](=O)[O-]	16	0.5µM*	3%	?	-2%
CCc1ccc(Nc2nnc(SCC(=O)N(C)CC(=O)Nc3ccccc3CC)s2)cc1	16	-37%	6%	39%	18µM*
N#C/C(=C(/O)COC(=O)CCC1CCCCC1)c1nc2ccccc2[nH]1	9	10µM*	0%	11µM*	18%
Cc1ccc(-n2c(-c3cnccn3)n[nH]c2=S)c(Br)c1	-2	-26%	0%	7.9µM*	-8%
Cc1ccc(Cl)cc1N1CCN(C(=O)c2ccc(CS(=O)Cc3ccc(Cl)cc3)o2)CC1 (centres undefined)	-15	-4%	0%	5%	0%
Cc1ccc(C#N)c(SCc2ccccc2F)n1	2	9%	0%	8%	?
CCOC(=O)c1sc(NC(=O)c2ccc(S(=O)(=O)N3CCCCC3)cc2)nc1-c1ccccc1	-14	-8%	-1%	?	21µM*
Clc1ccc(-c2cn3ccccc3n2)cc1	-3	-29%	-1%	?	?
CC(=O)N1N=C(c2cccc([N+](=O)[O-])c2)OC1c1ccc(Br)cc1 (centres undefined)	-3	-5%	-1%	0%	15%
CCCCCCCC/C=C\CCCCCCCC(=O)OCC(CO)OC(=O)CCCCCCC/C=C\CCCCCCCC (centres undefined)	nt	-4%	nt	-24%	nt
CCC(SC1=NCCS1)C(=O)Nc1nnc(-c2ccccc2OC)s1 (centres undefined)	6	16µM*	0%	6.3µM*	18µM*
SMILES	TSHR antag	VP16 counter	B2AR arrestin	RORg inh	ELG1 repair inh
Cc1nc2ccccc2c2oc(C(=O)Nc3ccc4c(c3)OCCO4)cc12	-24	10%	1%	2%	21µM*
COc1cccc(-c2nnn(CC(=O)N(CC(C)C)C3CCS(=O)(=O)C3)n2)c1 (centres undefined)	11	nt	0%	nt	-1%
COc1ccc(-c2csc(NC(=S)NC(=O)c3cccs3)n2)cc1OC	-18	14µM*	0%	4.5µM*	21µM*
COc1ccc(N2CCN(C(=O)c3cc(-c4cc(OC)ccc4OC)nc4ccccc34)CC2)cc1	-17	nt	-1%	nt	7.3µM*
COC(=O)c1cc(C(=O)Nc2nnc(CC(C)(C)C)s2)cc([N+](=O)[O-])c1	-12	8.9µM*	2%	8.9µM*	-2%
CCc1ccc(OCCCCCn2ccnc2)cc1	3	?	-1%	11µM*	3%
Cn1c(=O)c2c(nc(NCc3ccco3)n2Cc2ccc(Cl)cc2Cl)n(C)c1=O	4	6.3µM*	0%	?	?
Cn1c(=O)cnc2cnc(Oc3ccccc3)nc21	nt	9%	nt	14%	nt
O=c1[nH]c(Cc2ccc(F)cc2)nc2scc(-c3ccc(F)cc3)c12	-3	-21%	0%	?	-2%
O=C(CCCN1C(=O)S/C(=C\C=C\c2ccccc2)C1=O)Nc1ccc(O)cc1	-12	?	0%	0.32µM*	?
O=C(N/N=C/C=C\c1ccccc1[N+](=O)[O-])c1cccs1	-2	?	0%	14µM*	?
C/C(=N\NC1=NCCN1)c1ccc(Cl)cc1	2	-1%	0%	2%	1%
Cc1ccccc1CS(=O)(=O)c1nnc([C@H](CC(C)C)NC(=O)OC(C)(C)C)o1	-42	4.5µM*	-1%	7.1µM*	-2%
COc1ccc(NS(=O)(=O)c2ccc(O)c(NC(=O)c3cc4c(C)nn(-c5ccc(F)cc5)c4s3)c2)cc1	-18	22µM*	-1%	?	-22%
C=CC(=O)N=c1sc2ccccc2n1-c1ccccc1	0	?	0%	10µM*	-8%
COc1ccc(S(=O)(=O)N2CCc3ccccc32)cc1C(=O)Nc1ccc(C(N)=O)cc1	-5	nt	1%	nt	?
CS(=O)(=O)Nc1cccc(-c2nc(Nc3ccncc3)c3ccccc3n2)c1	nt	6%	nt	?	nt
Fc1ccc(C2c3[nH]c4ccccc4c3CCN2Cc2cccn2-c2ncccn2)cc1 (centres undefined)	2	7%	0%	15%	4%
CCNc1ncc2nc(-c3ccccc3)c(=O)n(Cc3cccc(OC)c3)c2n1	nt	-10%	nt	?	nt
COc1cc(/C=N/O)cc(Br)c1OC	-8	-4%	-1%	-16%	-19%
Cc1ccc(S(=O)(=O)N(C(=O)c2ccncc2)c2ccc(OC(=O)c3ccncc3)c3ccccc23)c(C)c1	-3	?	0%	?	?
COc1cc(C2C=C(C34CC5CC(CC(C5)C3)C4)NC(=S)N2)cc(OC)c1OC (centres undefined)	-14	0.79µM*	0%	1µM*	23µM*
